PubChem BioAssay AID1159580 (chemical genetic matrix, 2015)
Out of some 5,500 compounds screened, about 2,000 (36%) were called active. Not shown: some 18% with an inconclusive outcome. Rule as the data show it: active = normalized growth mostly below about 0.91 (no sharp cut-off); inconclusive = no clear call, values can overlap the other calls; inactive = mostly above about 0.92. This is one part of the list.

Test: chemical genetic growth profiling, strain panel (AID 1159580);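 also: tested at 20 µM; growth read once vehicle control cultures reached saturation at 30 °C; 1 = growth at the plate median or of vehicle wells; lower values mean less growth of the strain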
Details: S. cerevisiae deletion strains, growth OD

Measured: normalized growth

CCCCCCNC(=O)n1cc(F)c(=O)[nH]c1=O
inactive: locus YAL021C, strain ccr4, hits give low values 0.934 | locus YAL030W, strain snc1, hits give low values 0.96 | locus YBL061C, strain skt5, hits give low values 0.972 | locus YBR023C, strain chs3, hits give low values 0.937 | locus YBR171W, strain sec66, hits give low values 0.996 | locus YBR231C, strain swc5, hits give low values 0.988 | locus YCL011C, strain gbp2, hits give low values 0.91 | locus YCR088W, strain abp1, hits give low values 0.934 | locus YDL005C, strain med2, hits give low values 0.941 | locus YDL040C, strain nat1, hits give low values 0.991 | locus YDR001C, strain nth1, hits give low values 0.995 | locus YDR297W, strain sur2, hits give low values 0.978 | locus YDR334W, strain swr1, hits give low values 0.93 | locus YDR392W, strain spt3, hits give low values 0.776 | locus YEL061C, strain CIN8 (second series), hits give low values 0.95 | locus YER111C, strain swi4, hits give low values 0.923 | locus YGL167C, strain pmr1, hits give low values 0.918 | locus YGL227W, strain vid30, hits give low values 0.99 | locus YGL240W, strain doc1, hits give low values 0.971 | locus YHR013C, strain ard1, hits give low values 0.933 | locus YJL095W, strain BCK1 (second series), hits give low values 0.945 | locus YJL115W, strain asf1, hits give low values 0.941 | locus YJL154C, strain vps35, hits give low values 0.943 | locus YKL160W, strain elf1, hits give low values 0.907 | locus YKR026C, strain gcn3, hits give low values 0.993 | locus YKR091W, strain srl3, hits give low values 0.975 | locus YLL026W, hits give low values 0.974 | locus YLL041C, strain sdh2, hits give low values 0.979 | locus YLR027C, strain aat2, hits give low values 0.956 | locus YLR342W, strain FKS1, hits give low values 0.938 | locus YLR370C, strain arc18, hits give low values 0.923 | locus YLR384C, strain iki3, hits give low values 0.963 | locus YML120C, strain ndi1, hits give low values 0.92 | locus YMR058W, strain fet3, hits give low values 0.926 | locus YMR125W, strain sto1, hits give low values 0.958 | locus YMR129W, hits give low values 0.987 | locus YMR205C, strain PFK2, hits give low values 0.898 | locus YMR231W, strain pep5, hits give low values 0.942 | locus YNL209W, strain ssb2, hits give low values 0.959 | locus YNL322C, strain KRE1 (second series), hits give low values 0.936 | locus YNR049C, strain mso1, hits give low values 0.931 | locus YOR070C, strain gyp1, hits give low values 0.958 | locus YOR080W, strain dia2, hits give low values 0.968 | locus YOR265W, strain rbl2, hits give low values 0.968 | locus YPL240C, strain hsp82, hits give low values 0.978
active: locus YAL026C, strain drs2, hits give low values 0.849 | locus YBR009C, strain hhf1, hits give low values 0.861 | locus YBR279W, strain paf1, hits give low values 0.834 | locus YCL016C, strain dcc1, hits give low values 0.86 | locus YCL069W, strain vba3, hits give low values 0.842 | locus YDR069C, strain doa4, hits give low values 0.803 | locus YDR137W, strain rgp1, hits give low values 0.553 | locus YDR159W, strain sac3, hits give low values 1.22 [resistant] | locus YDR195W, strain ref2 0.678 | locus YDR335W, strain msn5, hits give low values 0.782 | locus YEL003W, strain gim4, hits give low values 0.895 | locus YEL037C, strain rad23, hits give low values 0.894 | locus YER015W, strain faa2, hits give low values 0.889 | locus YER016W, strain bim1, hits give low values 0.899 | locus YER155C, strain BEM2 (second series), hits give low values 0.767 | locus YFR010W, strain ubp6, hits give low values 0.757 | locus YGL173C, strain kem1, hits give low values 0.897 | locus YGL253W, strain hxk2, hits give low values 0.613 | locus YHR027C, strain rpn1, hits give low values 0.911 | locus YHR030C, strain SLT2, hits give low values 0.532 | locus YHR079C, strain IRE1, hits give low values 0.45 | locus YHR142W, strain chs7, hits give low values 0.741 | locus YJL092W, strain hpr5, hits give low values 0.912 | locus YJL095W, strain BCK1, hits give low values 0.541 | locus YJL129C, strain trk1, hits give low values 0.76 | locus YJL164C, strain tpk1, hits give low values 0.865 | locus YJL166W, strain qcr8, hits give low values 0.902 | locus YJR066W, strain TOR1, hits give low values 0.407 | locus YLL001W, strain dnm1, hits give low values 0.773 | locus YLR113W, strain HOG1, hits give low values 0.607 | locus YLR221C, strain rsa3, hits give low values 0.697 | locus YLR258W, strain gsy2, hits give low values 0.884 | locus YLR262C, strain YPT6 (second series), hits give low values 0.528 | locus YLR320W, strain mms22, hits give low values 0.733 | locus YLR357W, strain rsc2, hits give low values 0.803 | locus YNL071W, strain lat1, hits give low values 0.891 | locus YNL183C, strain NPR1, hits give low values 0.48 | locus YNL248C, strain rpa49, hits give low values 0.589 | locus YOR001W, strain rrp6, hits give low values 0.257 | locus YOR083W, strain WHI5, hits give low values 0.84 | locus YOR106W, strain vam3, hits give low values 0.668 | locus YOR231W, strain MKK1, hits give low values 0.41 | locus YOR270C, strain vph1, hits give low values 0.518 | locus YOR290C, strain snf2, hits give low values 0.723 | locus YPL051W, strain arl3, hits give low values 0.843 | locus YPL078C, strain atp4, hits give low values 0.77 | locus YPL106C, strain sse1, hits give low values 0.722 | locus YPL256C, strain CLN2, hits give low values 0.564
